Laboratory results reported in PubChem BioAssay.
Active and inactive are the calls of the source. No stated cut-off is given here; in the data, active means inhibition above about 31%; inactive means the rest.

Assay: reversal of MRP1-mediated doxorubicin resistance, pilot screen, H69AR cells, doxorubicin co-treatment (AID 601)
Conditions: H69AR cells, CellTiter-Glo, 72 h; compound alone cytotoxicity; at 10 µM

**Q.** Which viability does the source give for `c1ccc(C(Cc2nc(-c3ccccn3)no2)c2ccccc2)cc1` here?
**A.** 95.2%

**Q.** For `COC(=O)C(C)Sc1nnc2n(-c3cccc(C)c3)c(=O)c3c4c(sc3n12)CCCC4` (configuration not stated), which viability is on record?
**A.** 83.1%

**Q.** With `Cc1ccc(-c2noc(CN3C(C)CCCC3C)n2)cc1` (configuration not stated) as the molecule, how does the viability read?
**A.** 89.3%

**Q.** Which viability does the source give for `CCn1c(SCC(=O)Nc2ccc(Cl)cc2)nnc1C1CC1` here?
**A.** 74.7%

**Q.** With `COc1ccc(C2CC(c3ccco3)n3ncnc3N2)cc1` (configuration not stated) as the molecule, how does the viability read?
**A.** 95.4%

**Q.** For `COc1ccc(NC(=O)c2cc(C3CC3)on2)c(OC)c1`, which viability is on record?
**A.** 91.2%

**Q.** Which viability does the source give for `COc1cc(OC)c2c(c1)OC(c1ccc(OC)c(OC)c1)C(O)C2=O` (configuration not stated) here?
**A.** 90.9%

**Q.** Which viability does the source give for `N#CCCN(Cc1cccnc1)C(=O)Nc1ccc(Cl)c(Cl)c1` here?
**A.** 91.2%

**Q.** Which viability does the source give for `O=C(c1cccc(F)c1)N1CCc2ccccc21` here?
**A.** 98.9%

**Q.** Which viability does the source give for `COc1ccc(NC(=O)C2CCCCN2S(=O)(=O)c2ccc(F)cc2)cc1` (configuration not stated) here?
**A.** 89.2%

**Q.** With `CCN(CC)C(=O)Cn1ncc2c1-c1ccccc1OC2` as the molecule, how does the viability read?
**A.** 100%

**Q.** For `Cn1c(=O)oc2cc(S(=O)(=O)NC3CCN(Cc4ccccc4)CC3)ccc21`, which viability is on record?
**A.** 108%

**Q.** With `COCCOC(=O)c1[nH]c2c(c1C)C(=O)CC(c1ccco1)C2` (configuration not stated) as the molecule, how does the viability read?
**A.** 23.6%

**Q.** For `COc1ccccc1NC(=O)N(C1CCCC1)C1CCN(C(C)=O)CC1`, which viability is on record?
**A.** 88.3%

**Q.** With `COc1cc(C(=O)Nc2cccc(-c3nncn3C)c2)cc(OC)c1OC` as the molecule, how does the viability read?
**A.** 89%

**Q.** Which viability does the source give for `CCCCN(CC)CCNC(=O)c1cc2c(C)nc3ccccc3c2o1` here?
**A.** 85.3%

**Q.** For `Clc1ccc(SCCCCn2ccnc2)cc1`, which viability is on record?
**A.** 99.2%

**Q.** With `CCOC(=O)N1CCC(N2C(=O)c3ccccc3C2Nc2cc(Cl)c(OC)cc2OC)CC1` (configuration not stated) as the molecule, how does the viability read?
**A.** 78.2%

**Q.** Which viability does the source give for `O=C(Cn1nc(Cc2cccnc2)c2ccccc2c1=O)NCC1CCCO1` (configuration not stated) here?
**A.** 92.2%

**Q.** For `CCn1cc(SCC(=O)NCC2CCCO2)c2ccccc21` (configuration not stated), which viability is on record?
**A.** 85.5%

**Q.** For `Cc1noc(C)c1S(=O)(=O)N1CCN(Cc2ccc3c(c2)OCO3)CC1`, which viability is on record?
**A.** 95.4%

**Q.** With `CCOC(=O)c1ccc(N2Cc3cc(C)c(C)cc3C2)cc1O` as the molecule, how does the viability read?
**A.** 97.3%

Assay: 384-well plate pilot, post-Golgi transport modulator project, inhibition of yeast transport mutant growth (AID 636)
Conditions: absorbance 615 nm, about 18 h, stronger effect = higher value

**Q.** With `O=C(NCCN1CCCCCC1)c1ccc(CS(=O)(=O)c2ccc(Br)cc2)o1` as the molecule, how does the inhibition read?
**A.** 0.8% (inactive)

**Q.** For `Cc1ccc(S(=O)(=O)NCCOC(=O)Nc2sc(=S)n(C)c2C)cc1`, which inhibition is on record?
**A.** -2.84% (inactive)

**Q.** Which inhibition does the source give for `COc1ccccc1CC(=O)Nc1ccc(OC)c(OC)c1` here?
**A.** -6.76% (inactive)

**Q.** For `CCN(CC)C(=O)C1CCCc2c1[nH]c1ccc(Cl)cc21` (configuration not stated), which inhibition is on record?
**A.** 8.13% (inactive)

**Q.** For `CCOC(=O)N1CCC(NC(=O)C2CCCN(C(=O)c3cc4sccc4n3C)C2)CC1` (configuration not stated), which inhibition is on record?
**A.** -2.4% (inactive)

**Q.** For `CCOC(=O)c1[nH]c(C)c(C(=O)Nc2ccc(Cl)cc2)c1C`, which inhibition is on record?
**A.** 1.92% (inactive)

**Q.** With `O=C(NC(=O)c1cccc(F)c1)OC[C@@H]1CCCN2CCCC[C@H]12` as the molecule, how does the inhibition read?
**A.** -6% (inactive)

**Q.** With `COc1ccccc1-n1c(=O)[nH]c2c(C(N)=O)nc(-c3cccnc3)nc21` as the molecule, how does the inhibition read?
**A.** -3.2% (inactive)

**Q.** With `CC1(C)CC(=O)c2cnc(NC(=O)Cc3ccc(Cl)cc3)nc2C1` as the molecule, how does the inhibition read?
**A.** -9.46% (inactive)

**Q.** With `CC(C)(NC(=O)N1CCCC1)c1cccc(C(C)(C)NC(=O)N2CCCC2)c1` as the molecule, how does the inhibition read?
**A.** -4.42% (inactive)

**Q.** For `COc1ccc(NC(=O)C2CCCN(S(=O)(=O)c3cccc4cccnc34)C2)cc1OC` (configuration not stated), which inhibition is on record?
**A.** -4.13% (inactive)

**Q.** With `CCOc1ccc(CCN2C(=O)C3C4C=CC(C4)C3C2=O)cc1OCC` (configuration not stated) as the molecule, how does the inhibition read?
**A.** -6.27% (inactive)

**Q.** For `COc1ccc(S(=O)(=O)N2CCN(c3ccc(C)cc3C)CC2)cc1OC`, which inhibition is on record?
**A.** -5.87% (inactive)

**Q.** Which inhibition does the source give for `O=C(C1CCN(c2nnc(-n3cccc3)s2)CC1)N1CCc2ccccc2C1` here?
**A.** -0.26% (inactive)

**Q.** With `CCOc1cc(C2C3=C(CCCC3=O)N(C)C3=C2C(=O)CCC3)cc(Cl)c1O` as the molecule, how does the inhibition read?
**A.** -6.35% (inactive)

**Q.** With `O=C(OCN1C(=O)c2ccccc2C1=O)C1CCCCC1` as the molecule, how does the inhibition read?
**A.** 3.08% (inactive)

**Q.** For `Cc1ccc2cccc(SCC(=O)N3CCOCC3)c2n1`, which inhibition is on record?
**A.** -4.03% (inactive)

**Q.** With `c1ccn2c(SCc3ccc4c(c3)OCCO4)nnc2c1` as the molecule, how does the inhibition read?
**A.** -3.47% (inactive)

**Q.** Which inhibition does the source give for `c1ccc(C(Cc2nc(-c3ccccn3)no2)c2ccccc2)cc1` here?
**A.** -4.03% (inactive)

**Q.** Which inhibition does the source give for `COC(=O)C(C)Sc1nnc2n(-c3cccc(C)c3)c(=O)c3c4c(sc3n12)CCCC4` (configuration not stated) here?
**A.** 2.53% (inactive)

**Q.** Which inhibition does the source give for `Cc1ccc(-c2noc(CN3C(C)CCCC3C)n2)cc1` (configuration not stated) here?
**A.** -3.73% (inactive)

**Q.** With `CCn1c(SCC(=O)Nc2ccc(Cl)cc2)nnc1C1CC1` as the molecule, how does the inhibition read?
**A.** -2.27% (inactive)

**Q.** With `COc1ccc(C2CC(c3ccco3)n3ncnc3N2)cc1` (configuration not stated) as the molecule, how does the inhibition read?
**A.** -3.07% (inactive)

**Q.** Which inhibition does the source give for `COc1ccc(NC(=O)c2cc(C3CC3)on2)c(OC)c1` here?
**A.** 0% (inactive)

**Q.** Which inhibition does the source give for `COc1cc(OC)c2c(c1)OC(c1ccc(OC)c(OC)c1)C(O)C2=O` (configuration not stated) here?
**A.** -2.67% (inactive)

**Q.** With `N#CCCN(Cc1cccnc1)C(=O)Nc1ccc(Cl)c(Cl)c1` as the molecule, how does the inhibition read?
**A.** 0.13% (inactive)

**Q.** With `O=C(c1cccc(F)c1)N1CCc2ccccc21` as the molecule, how does the inhibition read?
**A.** -5.14% (inactive)

**Q.** Which inhibition does the source give for `COc1ccc(NC(=O)C2CCCCN2S(=O)(=O)c2ccc(F)cc2)cc1` (configuration not stated) here?
**A.** -7.47% (inactive)

**Q.** For `CCN(CC)C(=O)Cn1ncc2c1-c1ccccc1OC2`, which inhibition is on record?
**A.** -0.64% (inactive)

**Q.** For `Cn1c(=O)oc2cc(S(=O)(=O)NC3CCN(Cc4ccccc4)CC3)ccc21`, which inhibition is on record?
**A.** -0.51% (inactive)

**Q.** Which inhibition does the source give for `COCCOC(=O)c1[nH]c2c(c1C)C(=O)CC(c1ccco1)C2` (configuration not stated) here?
**A.** 0.64% (inactive)

**Q.** For `COc1ccccc1NC(=O)N(C1CCCC1)C1CCN(C(C)=O)CC1`, which inhibition is on record?
**A.** 0.77% (inactive)

**Q.** For `COc1cc(C(=O)Nc2cccc(-c3nncn3C)c2)cc(OC)c1OC`, which inhibition is on record?
**A.** -2.31% (inactive)

**Q.** With `CCCCN(CC)CCNC(=O)c1cc2c(C)nc3ccccc3c2o1` as the molecule, how does the inhibition read?
**A.** -5.73% (inactive)

**Q.** For `Clc1ccc(SCCCCn2ccnc2)cc1`, which inhibition is on record?
**A.** 1.22% (inactive)

**Q.** For `CCOC(=O)N1CCC(N2C(=O)c3ccccc3C2Nc2cc(Cl)c(OC)cc2OC)CC1` (configuration not stated), which inhibition is on record?
**A.** -4.8% (inactive)

**Q.** For `O=C(Cn1nc(Cc2cccnc2)c2ccccc2c1=O)NCC1CCCO1` (configuration not stated), which inhibition is on record?
**A.** -3.33% (inactive)

**Q.** For `CCn1cc(SCC(=O)NCC2CCCO2)c2ccccc21` (configuration not stated), which inhibition is on record?
**A.** -4.67% (inactive)

**Q.** For `Cc1noc(C)c1S(=O)(=O)N1CCN(Cc2ccc3c(c2)OCO3)CC1`, which inhibition is on record?
**A.** -0.93% (inactive)

**Q.** With `CCOC(=O)c1ccc(N2Cc3cc(C)c(C)cc3C2)cc1O` as the molecule, how does the inhibition read?
**A.** 4.27% (inactive)
